Test results from PubChem BioAssay.

tested on: wheat germ agglutinin (Triticum aestivum), Alexa647-labelled; assay: Alexa647-WGA lectin binding to printed small molecules – biochemical, small-molecule microarray, 635/667 nm fluorescence, artefact control for SMM control-protein annotation, profiling panel (AID 1140); conditions: WGA-A647 binding, 635 nm fluorescence, higher = more signal;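 note: score merges 667 nm feature emission with signal to noise over triplicate slides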

| SMILES | composite z-score |
| --- | --- |
| COC(=O)C[C@H]1O[C@@H](CCc2ccccc2)[C@@H](C)[C@@H]1[Si](C)(C)c1ccc(OC)cc1 | -0.359 |
| CC(=CC1CCCCC1)[C@@H](NC(=O)c1cccnc1)c1ccc(-c2ccccc2)cc1 | 0.495 |
| [N-]=[N+]=Nc1ccccc1C[C@]1(C(=O)NCC(O)CO)N=C(c2ccc(OCCCO)cc2)O[C@H]1c1ccccc1 (stereo not given in full) | 0.606 |
| COCC(=C=CC[C@H](O)c1cccc(OCCO)c1)CCO | -0.262 |
| COC(=O)[C@H](Cc1ccccc1)N[C@H](/C=C/C1CC1)[C@@H](O)Cc1ccccc1 | 0.0999 |
| C=CCOC(=O)[C@H]1[C@@H]2C(=O)O[C@@H](c3ccccc3)[C@@H](c3ccccc3)N2[C@@H](c2ccc(OCCOC(=O)[C@@H]3C[C@@H]4C(=O)N5CCC[C@H]5C(=O)N4[C@@H]3c3cccc(OCCO)c3)cc2)[C@]12C(=O)Nc1ccc(I)cc12 | 0.458 |
| COCC(=C=CC[C@@H](O)c1ccc(OCCO)cc1)C[C@@H](O)c1ccccn1 | 0.643 |
| COc1ccc([Si](C)(C)[C@@H]2[C@@H](CCO)O[C@]3(C(=O)N(Cc4cccc(N5CCOC5=O)c4)c4ccccc43)[C@H]2C)cc1 | 1.08 |
| [N-]=[N+]=Nc1ccccc1[C@H]1OC(c2ccc(OCCCO)cc2)=N[C@@]1(Cc1ccccc1)C(=O)N1CCOCC1 | 1.09 |
| CN1C(=O)C2C=CC(C(O)C=Cc3ccc([N+](=O)[O-])cc3)N(Nc3ccccc3)C2C1=O (stereo not given) | 0.289 |
| C#CCOc1ccc(C[C@@H](C(=O)OC)N(CC#C)[C@@H](/C=C/C2CC2)[C@H](O)Cc2ccccc2)cc1 | -1.34 |
| O=C(NCc1ccccc1)[C@@H]1c2ccccc2C(=O)N(C2Cc3ccccc3C2)[C@H]1c1ccc(CO)cc1 | 1.1 |
| COC(=O)c1c2oc(c1C(=O)OC)C(=O)NC1(CCCCC1)c1cn(nn1)C[C@H](Cc1ccccc1)NC(=O)N[C@H](CO)CC2 | 0.831 |
| CCCCCCc1nc(-c2ccc(-c3ccc(Cl)c(Cl)c3)o2)cc2c1[Si](C(C)C)(C(C)C)O[C@H]2c1ccccc1 | 1.04 |
| COCCOC(=O)N1C(=O)[C@@]2(c3cc(C#CC4(O)CCCCCC4)ccc31)[C@H](C(=O)Nc1nc3ccccc3s1)[C@H]1C(=O)O[C@H](c3ccccc3)[C@H](c3ccccc3)N1[C@@H]2c1ccc(OCCO)cc1 | 0.924 |
| COC(=O)[C@@]1(Cc2ccc(OC)cc2)[C@H]2c3cc(C(=O)N4CCCC4)n(CCCNc4ncc(C(F)(F)F)cc4Cl)c3C[C@H]2CN1C(=O)c1ccccc1 | 0.626 |
| COC(=O)[C@@]1(Cc2ccc(OC)cc2)[C@H]2c3cc(C(=O)N4CCCC4)n(CCc4ccc(O)c(O)c4)c3C[C@H]2CN1C(=O)c1ccccc1 | 1.22 |
| Cc1c(NC(=O)/C(C#N)=C/c2cccc([N+](=O)[O-])c2)c(=O)n(-c2ccccc2)n1C | 0.441 |

| SMILES | composite z-score |
| --- | --- |
| C[N+](C)(C)CCCC[C@@H]1NC(=O)[C@@H]2C[C@H](C(=O)NCCCCCCNC(=O)CS)[C@H](c3ccc(O)cc3)N2C1=O | -0.341 |
| COC(=O)[C@@]1(Cc2ccccc2)[C@H]2c3cc(C(=O)N4CCCC4)n(Cc4ccc(O)c(OC)c4)c3C[C@H]2CN1C(=O)c1ccccc1 | 0.504 |
| O=C1O[C@@H](c2ccccc2)[C@@H](c2ccccc2)N2[C@@H](c3ccccc3OCCO)[C@]3(C(=O)Nc4ccccc43)[C@@H](C(=O)O)[C@H]12 | 0.56 |
| CCCNC(=O)[C@@H]1c2ccccc2C(=O)N(Cc2ccccc2OC)[C@H]1c1ccc(CO)cc1 | 0.712 |
| CC[C@@H]1C=C(C(=O)O)[C@H](c2ccc(C)cc2)N1S(=O)(=O)c1ccc(C)cc1 | 0.568 |
| O=C1O[C@H](c2ccccc2)[C@H](c2ccccc2)N2[C@H]1[C@@H](C(=O)NC[C@H](O)c1ccccc1)[C@]1(C(=O)Nc3ccccc31)[C@H]2c1ccc(O)cc1 | 0.39 |
| Cc1ccc(S[C@]2(C(=O)NCC(C)C)CC(=O)N(Cc3cc(C(F)(F)F)cc(C(F)(F)F)c3)[C@@H]2c2ccc(CO)cc2)cc1 | -0.262 |
| COCCOC(=O)N1C(=O)[C@@]2(c3cc(C#CC4=CCCCC4)ccc31)[C@H](c1ccc(OCCO)cc1)N1[C@H](c3ccccc3)[C@H](c3ccccc3)OC(=O)[C@H]1[C@@H]2C(=O)N1CCc2cc(OC)c(OC)cc2C1 | -0.0709 |
| COc1ccccc1CN1C(=O)c2ccccc2[C@@H](C(=O)NCc2ccccc2)[C@@H]1c1ccc(CO)cc1 | 0.397 |
| COCCOC(=O)N1C(=O)[C@@]2(c3ccccc31)[C@H](C(N)=O)[C@H]1C(=O)O[C@H](c3ccccc3)[C@H](c3ccccc3)N1[C@@H]2c1ccc(O)cc1 | 0.839 |
| C=C(/C(=C/C[C@H](OC(C)=O)c1ccc(OCCO)cc1)c1cc(C(=O)OC)ccc1OC)C(C)C | 0.307 |
| COCCCNC(=O)[C@@]1(Sc2ccc(C)cc2)CC(=O)N(Cc2ccccc2Cl)[C@@H]1c1ccc(CO)cc1 | 0.966 |
| O=C(O)[C@H](Cc1ccccc1)n1cc(-c2ccccc2)nn1 | 0.651 |
| CC(C)[Si](C#CCCCC#N)(Oc1ccccc1Br)C(C)C | 0.327 |
| C=CC1c2cc(O)c(OC)cc2CCN1Cc1cccc(OC(F)(F)F)c1 (stereo not given) | 1.01 |
| O=C1OCCC=C[C@H]2OC34C=CCN(Cn5nnc6ccccc65)C(=O)[C@H]3N(CCO)C(=O)[C@@H]4C12 (stereo not given in full) | 0.522 |
| CC(C)[Si](C#C[Si](C(C)C)(C(C)C)C(C)C)(O[C@H](C)c1cn(Cc2ccccc2)nn1)C(C)C | 0.502 |
